From PubChem BioAssay (Tox21)
Records with an inconclusive call do not appear. Active and inactive are the calls of the source. Unless noted, the call rests on the fitted dose curve; in most records, active means well fitted curve in the direction sought with a large enough effect in the repeat runs; inconclusive means weak or mixed curves; inactive means no such curve, though single readings can be large; an effect the other way counts as inactive or inconclusive.

Columns and labels:
[1] = qHTS assay to identify small molecule antagonists of the glucocorticoid receptor (GR) signaling pathway - cell viability counter screen (AID 720693); further: nearly all actives have a fitted effect of over 55% in size
[2] = qHTS assay for identifying genotoxic compounds that show differential cytotoxicity against isogenic chicken DT40 cell lines with known DNA damage response pathways - Rad54/Ku70 mutant cell line (AID 743015); further: nearly all actives have a fitted effect of over 60% in size; further: potency means the concentration at half of the fitted maximal effect
[3] = qHTS assay to identify small molecule antagonists of the androgen receptor (AR) signaling pathway - cell viability counter screen (AID 743033; further: nearly all actives have a fitted effect of over 45% in size)
[4] = molecular target: Androgen receptor (Homo sapiens) (UniProt P10275); experiment: qHTS assay to identify small molecule antagonists of the androgen receptor (AR) signaling pathway (AID 743035; active means well fitted inhibition curve with a large enough effect in the signal ratio in the repeat runs, not every such curve was filed as active; the % refers to the signal ratio)
In short: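 Steps: seed AR-UAS-bla GripTite HEK293 cells, incubate 4 h at 37C; pin in test compound, then add agonist R1881; incubate 16 h at 37C; add LiveBLAzer B/G FRET substrate, 2 h at room temperature; read fluorescence.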

[5] = molecular target: Androgen receptor (Homo sapiens) (UniProt P10275); experiment: qHTS assay to identify small molecule agonists of the androgen receptor (AR) signaling pathway (AID 743036; active means well fitted activation curve with a large enough effect in the signal ratio in the repeat runs, with a control signal flat, not every such curve was filed as active; the % refers to the signal ratio)
In short: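 In this Tox21 qHTS, 2,000 HEK293 AR-bla cells per well were incubated with compounds for 16 h at 37C and 5% CO2. Fluorescence intensity was recorded 2 h after adding LiveBLAzer B/G FRET substrate at room temperature.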

[6] = molecular target: Androgen receptor (Homo sapiens) (UniProt P10275); experiment: qHTS assay to identify small molecule agonists of the androgen receptor (AR) signaling pathway using the MDA cell line (AID 743040; further: nearly all actives have a fitted effect of over 20% in size)
In short: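 Cell-based luciferase reporter: MDA-kb2, MMTV promoter (AR + GR response elements). 16 h compound exposure at 37C; ONE-Glo, 30 min RT, luminescence.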

[7] = qHTS assay to identify small molecule antagonists of the androgen receptor (AR) signaling pathway using the MDA cell line - cell viability counter screen (AID 743041; further: nearly all actives have a fitted effect of over 45% in size)
In short: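 In this qHTS counter assay, fluorescence intensity after CellTiter-Fluor addition indicated viability of MDA-kb2 AR-luc cells given compounds and R1881 for 16 h at 37C.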

[8] = molecular target: Androgen receptor (Homo sapiens) (UniProt P10275); experiment: qHTS assay to identify small molecule antagonists of the androgen receptor (AR) signaling pathway using the MDA cell line (AID 743042; further: nearly all actives have a fitted effect of over 55% in size)
In short: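 MDA-kb2 cells (human breast carcinoma, stably carrying an MMTV-luciferase reporter responsive to AR and GR) were plated at 3,000 cells/well and preincubated 5 hr at 37C, then given compound plus R1881 agonist for 16 h. ONE-Glo luminescence was read.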

[9] = qHTS assay to identify small molecule antagonists of the thyroid receptor (TR) signaling pathway - cell viability counter screen (AID 743064); further: nearly all actives have a fitted effect of over 50% in size
In short: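 Counter screen for cytotoxicity: compound plus T3 (1 nM final) on GH3.TRE-Luc cells, 23.5 h at 37 °C, then fluorescence viability readout with CellTiter-Fluor.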

[10] = qHTS assay to identify small molecule antagonists of the thyroid receptor (TR) signaling pathway (AID 743065); further: series mostly up to about 70 µM; nearly all actives have a fitted effect of over 55% in size
In short: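 GH3.TRE-Luc rat pituitary cells carrying two TR response elements driving luciferase were plated for 4 h, given compound plus 1 nM T3 (final), and incubated 23.5 h at 37 C. ONE-Glo luminescence measured reporter inhibition; CellTiter-Fluor fluorescence tracked cytotoxicity.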

[11] = system: thyroid hormone receptor (rat, GH3 cells); experiment: qHTS assay to identify small molecule agonists of the thyroid receptor (TR) signaling pathway (AID 743066; calls by dose curve)
[12] = qHTS assay to identify small molecule antagonists of the estrogen receptor alpha (ER-alpha) signaling pathway - cell viability counter screen (AID 743074; calls by dose curve;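 further: HEK293 cells carrying ER-alpha-UAS-bla reporter stimulated with 17beta-estradiol; nearly all actives have a fitted effect of over 45% in size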)
[13] = qHTS assay to identify small molecule antagonists of the estrogen receptor alpha (ER-alpha) signaling pathway using the BG1 cell line - cell viability counter screen (AID 743081);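 further: compound given together with 17beta-estradiol as the ER stimulus; series mostly up to about 70 µM; nearly all actives have a fitted effect of over 45% in size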
Aromatase (Homo sapiens) = Aromatase (Homo sapiens) (UniProt P11511); experiment: qHTS assay to identify aromatase inhibitors (AID 743083); further: nearly all actives have a fitted effect of over 55% in size; further: potency means the concentration at half of the fitted maximal effect
[14] = qHTS assay for identifying genotoxic compounds that show differential cytotoxicity against isogenic chicken DT40 cell lines with known DNA damage response pathways - Rev3 mutant cell line (AID 743014); further: nearly all actives have a fitted effect of over 55% in size; further: potency means the concentration at half of the fitted maximal effect
[15] = molecular target: Estrogen receptor (Homo sapiens) (UniProt P03372); experiment: qHTS assay to identify small molecule antagonists of the estrogen receptor alpha (ER-alpha) signaling pathway (AID 743069; active means well fitted curve in the direction sought with a large enough effect in the signal ratio in the repeat runs, not every such curve was filed as active; the % refers to the signal ratio)
In short: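 A 17beta-estradiol challenge was applied right after compound transfer to ER-alpha-UAS-bla HEK293 cells previously kept in charcoal-stripped serum. Plates stood 18 hr at 37C and 5% CO2; fluorescence was read following 2 hr FRET substrate loading at room temperature.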

[16] = molecular target: Estrogen receptor (Homo sapiens) (UniProt P03372); experiment: qHTS assay to identify small molecule agonists of the estrogen receptor alpha (ER-alpha) signaling pathway (AID 743075; calls by dose curve;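 further: HEK293 GripTite cells with ER-alpha and UAS-driven beta-lactamase reporter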)
[17] = molecular target: Estrogen receptor (Homo sapiens) (UniProt P03372); experiment: qHTS assay to identify small molecule agonists of the estrogen receptor alpha (ER-alpha) signaling pathway using the BG1 cell line (AID 743079); further: nearly all actives have a fitted effect of over 20% in size; further: potency means the concentration at half of the fitted maximal effect
[18] = qHTS assay to identify small molecule antagonists of the estrogen receptor alpha (ER-alpha) signaling pathway using the BG1 cell line (AID 743080; calls by dose curve; further: series mostly up to about 70 µM; nearly all actives have a fitted effect of over 25% in size)
In short: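 Antagonist mode: compounds in DMSO were pinned onto BG1-Luc-4E2 cells alongside 17beta-estradiol agonist, incubated 21.5 h, and ERE-driven luciferase measured with ONE-Glo. Cytotoxicity was multiplexed using CellTiter-Fluor fluorescence.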

Measured: Potency

Chain of Androgen receptor (Homo sapiens) (P10275 whole entry, looked up): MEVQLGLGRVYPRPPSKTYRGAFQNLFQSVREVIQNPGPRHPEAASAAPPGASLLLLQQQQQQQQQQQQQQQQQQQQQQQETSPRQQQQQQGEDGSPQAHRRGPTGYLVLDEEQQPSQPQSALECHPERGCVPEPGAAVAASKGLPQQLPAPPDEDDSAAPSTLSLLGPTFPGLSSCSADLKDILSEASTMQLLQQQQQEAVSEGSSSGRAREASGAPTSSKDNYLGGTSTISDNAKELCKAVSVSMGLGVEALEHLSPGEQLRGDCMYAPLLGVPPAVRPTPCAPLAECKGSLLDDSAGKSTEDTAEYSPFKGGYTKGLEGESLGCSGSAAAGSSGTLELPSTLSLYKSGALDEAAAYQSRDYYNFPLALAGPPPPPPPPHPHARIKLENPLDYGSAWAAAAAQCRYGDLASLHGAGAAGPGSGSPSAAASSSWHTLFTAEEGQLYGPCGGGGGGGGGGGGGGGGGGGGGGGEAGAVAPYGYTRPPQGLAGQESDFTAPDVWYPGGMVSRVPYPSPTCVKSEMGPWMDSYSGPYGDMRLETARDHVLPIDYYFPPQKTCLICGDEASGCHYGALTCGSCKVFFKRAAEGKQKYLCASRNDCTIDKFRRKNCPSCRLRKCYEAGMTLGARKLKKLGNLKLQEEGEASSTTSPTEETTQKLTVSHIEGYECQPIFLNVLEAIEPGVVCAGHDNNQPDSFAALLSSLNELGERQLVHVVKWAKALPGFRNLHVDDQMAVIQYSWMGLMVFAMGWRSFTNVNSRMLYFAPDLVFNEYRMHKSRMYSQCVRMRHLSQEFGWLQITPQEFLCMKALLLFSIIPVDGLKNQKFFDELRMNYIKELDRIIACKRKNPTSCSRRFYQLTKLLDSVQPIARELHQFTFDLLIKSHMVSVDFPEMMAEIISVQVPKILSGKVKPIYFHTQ
Chain of Estrogen receptor (Homo sapiens) (P03372 whole entry, looked up): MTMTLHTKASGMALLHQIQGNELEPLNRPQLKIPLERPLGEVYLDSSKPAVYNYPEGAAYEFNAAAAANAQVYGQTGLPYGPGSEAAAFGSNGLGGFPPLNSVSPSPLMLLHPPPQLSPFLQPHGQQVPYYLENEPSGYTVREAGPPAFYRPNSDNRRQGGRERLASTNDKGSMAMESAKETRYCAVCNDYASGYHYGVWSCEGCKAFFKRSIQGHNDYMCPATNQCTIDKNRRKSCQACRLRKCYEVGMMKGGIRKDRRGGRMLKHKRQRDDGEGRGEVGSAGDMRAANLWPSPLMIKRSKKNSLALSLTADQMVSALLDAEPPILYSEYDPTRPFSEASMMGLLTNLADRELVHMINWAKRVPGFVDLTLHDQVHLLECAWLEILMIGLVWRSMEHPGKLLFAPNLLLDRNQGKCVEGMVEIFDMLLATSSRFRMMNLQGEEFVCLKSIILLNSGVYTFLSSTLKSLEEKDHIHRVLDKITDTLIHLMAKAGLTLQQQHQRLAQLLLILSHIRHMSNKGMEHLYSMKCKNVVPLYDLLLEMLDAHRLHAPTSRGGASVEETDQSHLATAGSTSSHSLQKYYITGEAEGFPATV
Chain of Aromatase (Homo sapiens) (P11511 whole entry, looked up): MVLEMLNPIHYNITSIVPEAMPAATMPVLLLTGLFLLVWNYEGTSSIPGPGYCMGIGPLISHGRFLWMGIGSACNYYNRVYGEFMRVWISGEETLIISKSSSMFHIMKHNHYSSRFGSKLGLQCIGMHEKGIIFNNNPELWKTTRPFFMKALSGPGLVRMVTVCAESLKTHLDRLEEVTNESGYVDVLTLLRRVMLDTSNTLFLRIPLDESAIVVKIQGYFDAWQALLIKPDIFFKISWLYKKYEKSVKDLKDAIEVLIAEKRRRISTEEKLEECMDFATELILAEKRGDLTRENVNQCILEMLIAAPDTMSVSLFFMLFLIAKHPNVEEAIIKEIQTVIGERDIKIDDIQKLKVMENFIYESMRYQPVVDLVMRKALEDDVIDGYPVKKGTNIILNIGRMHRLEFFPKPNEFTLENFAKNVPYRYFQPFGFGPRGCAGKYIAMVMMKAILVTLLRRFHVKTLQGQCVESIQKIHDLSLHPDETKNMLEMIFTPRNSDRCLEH

O=C(O)c1cc(Br)c(O)c(Br)c1
not listed: [14] | [15] | [16] | [17] | [18]
inactive: all other assays above

O=C(O)Cc1cn(-c2ccccc2)nc1-c1ccc(Cl)cc1
not listed: [4] | [5] | [6] | [8]
inactive: all other assays above

O=S(=O)(O)c1cc(O)c2ccc(Nc3ccccc3)cc2c1
not listed: [4] | [5] | [6] | [8] | [17]
inactive: all other assays above

N[C@@H](CCC(=O)Nc1ccc([N+](=O)[O-])cc1)C(=O)O
not listed: [7] | [14]
inactive: all other assays above

CCCN1C[C@H](CSC)C[C@@H]2c3cccc4[nH]cc(c34)C[C@H]21
inactive: [1] | [14] | [3] | [11] | [15] | [12] | [16] | [13] | Aromatase (Homo sapiens)

COC(=O)CCCCCCCC(=O)OC
not listed: [4] | [5] | [6] | [8]
inactive: all other assays above

CCC(C)NC(N)=O (centres undefined)
not listed: [14]
inactive: all other assays above

Nc1ccc2cc(S(=O)(=O)O)cc(O)c2c1
not listed: [14]
inactive: all other assays above

CC(=O)c1ccc2c(c1)Cc1ccccc1-2
active: [17] 24.4 µM
not listed: [4] | [5] | [6] | [8] | [9] | [16] | [18]
inactive: all other assays above

CCCCNc1ccc(C(=O)OCCN(C)C)cc1
active: [14] 2.85 µM | [2] 5.07 µM
inactive: [1] | [3] | [7] | [9] | [11] | [12] | [13] | Aromatase (Homo sapiens)

CC(C(=O)O)c1ccc2c(c1)CC(=O)c1ccccc1S2 (centres undefined)
not listed: [5] | [10] | [13] | [14]
inactive: all other assays above

CN(C)C(=O)CNC(=O)Cc1ccccc1
not listed: [4] | [5] | [6] | [8] | [13]
inactive: all other assays above

FC(F)(F)c1ccccc1-n1ccnc1
active: Aromatase (Homo sapiens) 6.68 µM
inactive: [1] | [14] | [2] | [3] | [7] | [9] | [10] | [11] | [12] | [13]

CC(=O)Nc1cccc(C)c1
not listed: [4] | [5] | [6] | [8] | [13]
inactive: all other assays above

Cc1cccc2nccnc12
not listed: [4] | [5] | [6] | [8] | [17]
inactive: all other assays above

CCN1CCc2nc(N)oc2CC1
not listed: [4] | [5] | [6] | [8] | [15]
inactive: all other assays above

NC(CO)C(=O)NNCc1ccc(O)c(O)c1O (centres undefined)
not listed: [14]
inactive: all other assays above

CNC(=O)[C@H]1O[C@@H](n2cnc3c(NCc4cc(Cl)ccc4OCc4cc(C)no4)ncnc32)[C@H](O)[C@@H]1N
not listed: [12] | [14]
inactive: all other assays above
